Screening data (PubChem BioAssay)
ERAP1 HTS inh: human ERAP1 aminopeptidase inhibitors, primary screen, biochemical, single point, plate reader | Endoplasmic reticulum aminopeptidase 1 (Homo sapiens), Q9NZ08 | recombinant ERAP1, Leu-AMC fluorescence, 60 min | inhibition, % at 10.7 µM | 340,000 compounds, 0.15% hits;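 active means mean replicate inhibition of at least 30%, or all replicates individually reaching that 30% level; inactive means mean below 30% and not every replicate reaching it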;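 further: 0% = neutral control wells and 100% = L-leucinethiol positive control wells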
Target sequence (Q9NZ08 whole entry, looked up): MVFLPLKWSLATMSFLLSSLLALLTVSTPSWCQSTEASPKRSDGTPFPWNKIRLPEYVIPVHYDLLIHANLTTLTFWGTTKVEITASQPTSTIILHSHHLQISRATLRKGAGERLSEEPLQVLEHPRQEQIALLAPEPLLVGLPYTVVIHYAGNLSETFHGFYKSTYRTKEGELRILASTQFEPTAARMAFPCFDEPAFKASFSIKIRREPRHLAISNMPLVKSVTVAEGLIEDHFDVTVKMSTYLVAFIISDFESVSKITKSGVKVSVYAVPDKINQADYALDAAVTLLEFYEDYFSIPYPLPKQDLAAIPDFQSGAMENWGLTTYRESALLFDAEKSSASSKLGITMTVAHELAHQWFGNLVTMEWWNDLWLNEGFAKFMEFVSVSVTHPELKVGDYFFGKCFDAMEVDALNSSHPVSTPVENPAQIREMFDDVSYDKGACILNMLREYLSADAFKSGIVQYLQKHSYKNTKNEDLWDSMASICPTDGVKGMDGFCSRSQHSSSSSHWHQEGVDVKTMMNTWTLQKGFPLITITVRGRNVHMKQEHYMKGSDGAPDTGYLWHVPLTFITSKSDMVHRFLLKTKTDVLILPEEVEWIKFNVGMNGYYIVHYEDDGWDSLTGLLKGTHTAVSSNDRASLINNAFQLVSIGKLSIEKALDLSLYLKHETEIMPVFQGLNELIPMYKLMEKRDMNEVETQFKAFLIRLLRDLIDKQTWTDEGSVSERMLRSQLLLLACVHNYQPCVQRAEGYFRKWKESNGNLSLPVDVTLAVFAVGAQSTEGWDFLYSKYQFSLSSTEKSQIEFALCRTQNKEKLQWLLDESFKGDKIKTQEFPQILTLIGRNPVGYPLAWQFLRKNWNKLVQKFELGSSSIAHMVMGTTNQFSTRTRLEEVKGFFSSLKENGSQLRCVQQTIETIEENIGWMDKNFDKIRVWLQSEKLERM
CaV13 ICDI inh: Primary screen for inhibitors of IQ motif and Ca2+-dependent inactivation inhibitor domain binding in CACNA1D, Förster resonance energy transfer in living cells, …. inhibition, % at 12.3 µM. HEK cells, CFP/YFP FRET ICDI-IQ, plate reader, 10 min; percent FRET-ratio fall versus neutral wells. 340,000 compounds, 0.098% hits;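 active means mean replicate inhibition of at least 30% and at least 1% of replicates passing that level; inconclusive means only one of the two criteria is met; inactive means neither criterion is met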;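 further: 0% = median of the neutral control wells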
INS-1E GSIS act: GLuc luminescence reporter in INS-1E cells, primary screen for activators of glucose-dependent secretion of insulin; INS-1E GLuc reporter insulin secretion, 2-3 h; activation, % at 16.6 µM; 370,000 compounds, 0.61% hits;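 active means lowest replicate activation of at least 40%, so every replicate reaches that level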;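 further: 0% = median of neutral control wells and 100% = median of IBMX positive control wells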
DENV2 CPE: inhibitors of DENV2 cytopathic effect, primary screen, cell-based, plate reader, single concentration. DENV2-infected cells, cytopathic effect rescue. CPE inhibition, % at 9.99 µM. 350,000 compounds, 1.7% hits. AID 651640, 2012; in the data active means CPE inhibition above about 20%, passing the limit was not always enough; inconclusive means no clear call, values can overlap the other calls; tested in BHK-21 cells;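 further: 0% = median of neutral control wells and 100% = median of positive control wells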
PGC1a acetyl inh: inhibitors of PGC1a acetylation signal, primary screen, cell-based, U2OS, AlphaScreen, inhibitor mode. inhibition, % at 15.6 µM. AlphaScreen anti-acetyl-lysine; with virally co-expressed GCN5 acetyltransferase. 350,000 compounds, 0.17% hits. AID 651687, 2012;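 active means every replicate shows inhibition of at least 40%; inconclusive means mean inhibition at least 40% but some replicate below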;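 further: 0% = neutral control wells and 100% = positive control wells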
rRNA inh HTS: reduced GFP signal of wild-type E. coli, primary screen, bacterial rRNA inhibitor project, GFP/RFP fluorescence, OD600, single point; E. coli WT GFP vs humanized-ribosome RFP mutants, 24 h; stronger effect = lower value; DMSO median 0, no signal -100; GFP signal change (wild-type ribosome), % (concentration not given with the values); 350,000 compounds, 1.6% hits;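 active means significant combined selectivity score with lowered wild-type GFP, culture density cut under 30%, mutant RFP and density less affected; inactive means any of these conditions unmet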
* = called active by the depositor; ! = not active in a repeat. Hits are enriched below; roughly 3.2% of the tested compounds scored in any of these assays.

For CC1(Cc2ccc(C(F)(F)F)o2)C(=O)Nc2ccc(-c3cccc(C(F)(F)F)c3)cc21 (stereo not given) the results were ERAP1 HTS inh 7.5, CaV13 ICDI inh -5.2, INS-1E GSIS act 173.4*, DENV2 CPE -7.0 and rRNA inh HTS 11.8.
For CCCNC(=O)N1CCC2(CC1)CN(C(=O)COC)[C@H](CO)c1[nH]c3cc(OC)ccc3c12 the results were ERAP1 HTS inh 0.7, INS-1E GSIS act 3.7, DENV2 CPE 28.4*, PGC1a acetyl inh 4.5 and rRNA inh HTS 1.4.
For O=c1c2ccc(Cl)cc2[nH]c(=S)n1CCC1=CCCCC1 the results were CaV13 ICDI inh -3.0 and INS-1E GSIS act 165.7*.
Cc1cc(O)c2c(c1)C(=O)c1cccc(O)c1C2=O was read as ERAP1 HTS inh -2.0, CaV13 ICDI inh -4.6 and DENV2 CPE -1.3.
Screening Cc1cccc(/C=N\NC(=O)c2ccccc2-n2cccc2)c1 returned ERAP1 HTS inh -3.7, CaV13 ICDI inh 2.2, INS-1E GSIS act 7.5, DENV2 CPE 0.8 and rRNA inh HTS 1.2.
Screening C[C@@H]1CN([C@H](C)CO)C(=O)c2cc(NS(C)(=O)=O)ccc2O[C@@H](C)CCCCO[C@@H]1CN(C)S(=O)(=O)c1cn(C)cn1 returned ERAP1 HTS inh -1.5, INS-1E GSIS act 16.4, DENV2 CPE 0.4, PGC1a acetyl inh 2.9 and rRNA inh HTS -0.1.
Screening C[C@@H]1CN([C@@H](C)CO)C(=O)c2cc(C#CC3(O)CCCC3)cnc2O[C@@H]1CN(C)Cc1ccccc1 returned ERAP1 HTS inh 2.8, INS-1E GSIS act -9.5, DENV2 CPE 9.9, PGC1a acetyl inh -10.4 and rRNA inh HTS 0.2.
For C/C=C/c1ccc([C@H]2[C@@H](CO)N(C(=O)C3CCC3)[C@H]2CNC(=O)NC(C)C)cc1 the results were INS-1E GSIS act 8.4, DENV2 CPE -13.3, PGC1a acetyl inh 2.9 and rRNA inh HTS -1.8.
For C[C@H]1CN([C@@H](C)CO)C(=O)c2cccc(NC(=O)c3ccncc3)c2O[C@H]1CN(C)Cc1ccc(C(F)(F)F)cc1 the results were ERAP1 HTS inh -2.5, INS-1E GSIS act 22.8, DENV2 CPE 23.6*, PGC1a acetyl inh 8.3 and rRNA inh HTS -1.0.
Screening C#Cc1ccc([C@H]2C=C(C(=O)OCC=C)O[C@@H](OCC)[C@@H]2CCCO)cc1 returned ERAP1 HTS inh 0.7, CaV13 ICDI inh -5.4, INS-1E GSIS act -4.7, DENV2 CPE 48.7*!, PGC1a acetyl inh -8.7 and rRNA inh HTS 2.7.
For C[C@H](CO)N1C[C@H](C)[C@H](CN(C)Cc2ccc(C(F)(F)F)cc2)Oc2ccc(NC(=O)NC3CCCCC3)cc2C1=O the results were ERAP1 HTS inh -1.1, INS-1E GSIS act -16.8, DENV2 CPE -6.9, PGC1a acetyl inh 4.7 and rRNA inh HTS -2.3.
Screening Cc1cc(Cl)ccc1Nc1ncccc1C(N)=O returned ERAP1 HTS inh 4.7, CaV13 ICDI inh -2.4, INS-1E GSIS act 16.1, DENV2 CPE -11.3 and rRNA inh HTS 1.5.
For COc1ccc2c3c(n(C)c2c1)[C@@H](CO)N(C(=O)C1CCCC1)CC31CCN(C(=O)CN(C)C)CC1 the results were ERAP1 HTS inh 2.1, INS-1E GSIS act -9.3, DENV2 CPE 1.0 and rRNA inh HTS 5.2.
For CCNc1nc2c(c(=O)[nH]c(=O)n2C)n1Cc1ccc(F)cc1 the results were ERAP1 HTS inh -3.0, CaV13 ICDI inh -5.5, INS-1E GSIS act 49.0*, DENV2 CPE inconclusive, PGC1a acetyl inh -4.6 and rRNA inh HTS 3.4.
Screening Cc1ccc(S(=O)(=O)N(C)C[C@H]2Oc3ccc(NC(=O)c4ccncc4)cc3C(=O)N([C@H](C)CO)C[C@H]2C)cc1 returned ERAP1 HTS inh 0.4, INS-1E GSIS act 17.6, DENV2 CPE 41.7*, PGC1a acetyl inh 1.1 and rRNA inh HTS -0.8.
